From PubChem BioAssay
HSF-1 act = increases HSF-1 driven luciferase reporter signal; NIH3T3-HGL HSF-1 luciferase reporter, MG132, 8 h; 100% = twice DMSO control signal; activation, % at 9 µM; 1.7% of 300,000 active;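 active means mean replicate activation of at least 50% with a set share of replicates each reaching 50%; inconclusive means only one of those two conditions met; inactive means mean below 50% and too few replicates reaching it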;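 further: 0% = median of the neutral control wells and 100% = twice that signal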
HSP90 refold inh = inhibitors of HSP90 luciferase refolding in rabbit reticulocyte lysate | luciferase refolding luminescence, 3 h | AID 1789 | 0.91% of 290,000 active | inhibition, % at 5.6 µM;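 active means inhibition above the screen-wide mean plus 3 SD, computed separately per campaign, cut at about 16% in these data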;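 further: 0% = DMSO wells and 100% = 60 µM geldanamycin wells; inhibitors lower the luminescence because luciferase stays unfolded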
HSF1 inhib = HSF1 inhibition; activity change, negative = inhibition, % at 7.5 µM (by protocol); 0.77% of 300,000 active; NIH3T3-HGL HSE-luciferase, MG132-induced, luminescence 8 h; active compounds read low;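 active means more than half of replicate wells show activity change below -50%, luminescence cut by over half; inconclusive means some wells, but at most half, below -50%; inactive means no replicate well below -50%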;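 further: luciferase reports HSF-1 transcriptional activity via heat shock element; 0% = median of DMSO wells and -100% = zero luminescence signal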
AHR act = human AHR activation. P35869. AHR-responsive luciferase reporter cells, luminescence. 2.5% of 320,000 active. AID 2796. activation, % at 5 µM; in the data active means activation above about 47%;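 further: 0% = vehicle wells and 100% = reference agonist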
Target sequence (P35869 whole entry, looked up): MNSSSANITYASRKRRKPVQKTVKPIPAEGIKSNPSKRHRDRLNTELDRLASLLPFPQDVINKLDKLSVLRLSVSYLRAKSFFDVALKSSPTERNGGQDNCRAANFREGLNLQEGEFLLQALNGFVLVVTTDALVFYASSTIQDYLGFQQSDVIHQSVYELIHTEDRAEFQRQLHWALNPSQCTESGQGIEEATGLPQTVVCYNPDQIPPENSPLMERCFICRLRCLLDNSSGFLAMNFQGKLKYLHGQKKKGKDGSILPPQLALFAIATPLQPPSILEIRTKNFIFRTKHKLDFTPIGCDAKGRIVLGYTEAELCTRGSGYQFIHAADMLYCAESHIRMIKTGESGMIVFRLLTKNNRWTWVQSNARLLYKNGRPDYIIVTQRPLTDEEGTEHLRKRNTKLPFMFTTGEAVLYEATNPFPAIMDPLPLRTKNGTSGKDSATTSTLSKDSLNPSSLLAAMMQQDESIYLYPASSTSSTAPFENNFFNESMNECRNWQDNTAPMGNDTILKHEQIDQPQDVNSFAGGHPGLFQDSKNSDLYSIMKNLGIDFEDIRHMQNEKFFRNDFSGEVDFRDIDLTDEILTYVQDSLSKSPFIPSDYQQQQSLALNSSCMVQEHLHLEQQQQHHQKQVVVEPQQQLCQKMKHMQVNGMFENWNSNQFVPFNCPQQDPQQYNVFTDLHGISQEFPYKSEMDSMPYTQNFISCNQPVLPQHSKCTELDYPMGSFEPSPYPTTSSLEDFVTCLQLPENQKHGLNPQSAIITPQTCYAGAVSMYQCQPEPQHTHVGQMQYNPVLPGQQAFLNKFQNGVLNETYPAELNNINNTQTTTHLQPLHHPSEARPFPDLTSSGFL
DAX1 inh = inhibits human nuclear receptor DAX1. P51843. HEK293 Gal4-DAX1 luciferase reporter, luminescence. inhibition, % at 6.75 µM. AID 504766. 0.99% of 340,000 active;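 active means inhibition above the mean over all tested compounds plus 3 SD, cut at about 4.2% in these data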;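 further: 0% = DAX1-transfected cells with DMSO and 100% = empty-vector control cells with DMSO; inhibition shows as a rise in luminescence from relieved DAX1 repression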
GAA850 FXN act = increases GAA850 frataxin promoter reporter activity. AID 540364. 0.56% of 360,000 active. activation, % at 6 µM. HEK293 lucGAA850 FXN promoter luciferase reporter, 24 h; percent of 10 µM SAHA response;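 active means activation above the average of all compounds screened plus 3 SD, cutoff fixed separately per campaign, cut at about 7.5% in these data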;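 further: 0% = DMSO wells and 100% = 10 µM SAHA wells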
GAA30 FXN cntr = activates GAA30 frataxin promoter, counter-screen for GAA850 activators. shares compounds with GAA850 FXN act. HEK293 lucGAA30 FXN promoter luciferase, 24 h; DMSO = 0%, 5 µM ipriflavone = 100%. activation, % at 6 µM. 66% of 1,900 active;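 active means mean activation above the mean of solvent-only control wells plus 3 SD, cut at about 22% in these data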;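 further: counterscreen of GAA850 promoter hits where activity marks nonselective or luminescence artifacts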
FXN GAA850 conf = confirmation of GAA850 frataxin (FXN) promoter activators. shares compounds with GAA850 FXN act. HEK293 lucGAA850 FXN promoter luciferase reporter, 24 h; 100% = activation by SAHA. activation, % at 6 µM. AID 588351. 86% of 1,900 active;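 active means mean activation above a set limit taken from the primary screen, cut at about 8% in these data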;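 further: 0% = DMSO wells and 100% = 10 µM SAHA wells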
An asterisk follows results filed as active; ? = inconclusive; . = not tested or not shown. Hits are enriched below; roughly 5.9% of the tested compounds scored in any of these assays.

SMILES	HSF-1 act	HSP90 refold inh	HSF1 inhib	AHR act	DAX1 inh	GAA850 FXN act	GAA30 FXN cntr	FXN GAA850 conf
CC(C)CC(=O)Nc1ccc(-c2cn3ccsc3n2)cc1	.	7.8	.	27.7	-1.0	0.9	.	.
Cc1ccc2nc(SCC(=O)Nc3c(F)cccc3F)[nH]c2c1	7.6	3.8	-1.0	25.9	0.8	1.9	.	.
O=[N+]([O-])c1ccc(CSc2nc3ncc(Br)cc3[nH]2)cc1	15.3	-6.0	2.1	8.7	.	-0.6	.	.
Cc1ccc(NP(=O)(Nc2ccc(C)cc2)Nc2ccc(C)cc2)cc1	-14.9	4.9	-0.8	1.9	-1.2	0.4	.	.
O=C(Nc1csc([N+](=O)[O-])c1)Nc1c(Cl)cccc1Cl	21.3	3.9	15.0	-3.2	-1.3	1.3	.	.
O=C(/C=N\O)NCCCNCc1ccccc1	-2.0	-0.8	-5.5	-0.7	-0.1	20.9*	26.1*	9.0*
CCc1cc2cc3c(cc2nc1SCC(=O)N1CCN(C(=O)c2ccco2)CC1)OCO3	10.0	0.1	7.7	18.4	-0.8	0.3	.	.
CN(CC(=O)Nc1c(Cl)cccc1Cl)C(=O)c1sccc1-c1ccccc1	-0.9	.	-8.3	2.5	-0.3	-1.2	.	.
COc1ccc(N2C(=O)C3CCCN3C2c2cccc(Br)c2)cc1 (stereo not given)	4.8	-0.2	3.5	0.9	1.0	12.1*	18.7	8.8*
O=C(OCc1cc2ccccc2[nH]c1=O)C1CCCCC1	2.3	-1.6	3.5	-1.3	0.0	-1.2	.	.
O=C(C1CCCN1S(=O)(=O)c1cccc2nsnc12)N1CCCCC1 (stereo not given)	1.4	2.9	2.9	4.4	0.6	1.2	.	.
COCCn1ccc2c(OCC(=O)NCCc3ccccc3)cccc2c1=O	-1.1	.	-2.1	1.2	0.4	1.8	.	.
Cc1cc(NC(=O)c2ccc(F)cc2)n(C)n1	-18.4	-2.5	1.1	-0.1	0.3	-1.3	.	.
O=C1C2C3C=CC(CC3)C2C(=O)N1c1cccc(C(F)(F)F)c1 (stereo not given)	2.8	-1.4	2.6	0.5	0.4	1.1	.	.
COc1ccc(/C=N/NC(=S)Nc2cccc(C(=O)O)c2)cc1	-30.4	10.4	-27.8	-2.8	-3.6	3.3	.	.
CC[C@]1(C(=O)OC)[C@H]2C(=O)N(C)C(=O)[C@H]2[C@H]2CN=C(SCc3ccc(C(=O)OC)cc3)N21	.	.	.	.	0.2	-1.2	.	.
CCN(CC)c1ccc(/C=C2/SC(=O)N(C(C)C)C2=O)o1	209.2*	2.4	142.0	.	1.0	8.0*	96.0*	31.8*
Cc1cc2nc(-c3ccc(NC(=O)C(C)C)cc3)oc2cc1C	-2.9	0.1	2.5	-18.0	0.7	8.5*	101.8*	37.2*
O=C(N/N=C/c1ccc(O)c([N+](=O)[O-])c1)C1CC1(c1ccccc1)c1ccccc1 (stereo not given)	16.1	-0.7	8.3	11.8	0.7	10.0*	32.4*	18.9*
O=C(N/N=C/C(Br)=C/c1ccccc1)C1CC1	46.5	4.5	46.9	31.8	1.0	8.2*	80.8*	31.5*
CC(C)CNC(=O)c1ccccc1NC(=O)c1ccccc1N(C)S(=O)(=O)c1ccccc1	4.6	-1.9	6.4	10.5	-0.2	13.2*	11.5	2.5
Cc1cc(C)c(C2=Nn3c(C)nnc3SC2C)cc1C (stereo not given)	8.3	-3.6	6.0	2.3	-0.2	1.5	.	.
CC(C)c1ccc2c(c1)C1(NN=C(c3ccccc3)S1)C(=O)N2 (stereo not given)	-10.0	3.5	-1.8	34.0	-0.5	7.9*	-78.5	-22.2
Cc1ccc(OCCCCNC(C)c2ccccc2)c(C)c1 (stereo not given)	6.2	-6.4	3.9	3.4	-0.4	7.7*	24.2*	8.8*
Cc1ccccc1NC(=O)OCc1ccccc1	30.5	-4.0	13.1	-5.0	2.4	3.9	.	.
SMILES	HSF-1 act	HSP90 refold inh	HSF1 inhib	AHR act	DAX1 inh	GAA850 FXN act	GAA30 FXN cntr	FXN GAA850 conf
COC(=O)c1ccc(NN=Nc2ccc(C)cc2)cc1	-30.1	13.9	-28.6	9.0	-1.8	7.8*	84.2*	31.2*
O=C(O)Cn1c2ccccc2c2nc3ccccc3nc21	.	.	.	.	4.9*	10.2*	104.5*	33.0*
Cc1cc(/C=C2\NC(=S)N(C)C2=O)ccc1N1CCCC1	-5.3	-2.0	-5.7	17.4	1.0	7.6*	107.3*	49.5*
C[C@H]1CN([C@@H](C)CO)C(=O)c2c(c3ccccc3n2C)-c2ccccc2CO[C@H]1CN(C)C(=O)[C@@H]1CCCN1C	.	.	.	.	0.4	0.3	.	.
C=CCn1c(SC(C)C(=O)NCCC2=CCCCC2)nc2ccccc2c1=O (stereo not given)	16.3	-0.1	-6.7	1.4	0.3	10.4*	19.8	9.5*
Cc1noc(C)c1COc1ccc(C(=O)N2CCC(C)CC2)cc1	.	.	.	-1.1	0.8	1.9	.	.
Cc1ccccc1CC(=O)Nc1cccc(S(=O)(=O)N2CCCC2)c1	.	.	.	-0.8	-0.9	-1.1	.	.
CC(=O)Nc1ncnc2c1c(-c1ccc(Cl)cc1)nn2C(C)(C)C	-19.1	5.4	-15.1	0.5	1.0	10.8*	19.5	10.4*
Nc1ccc2nc3c(=O)n(CCc4ccccc4)c(=O)[nH]c3nc2c1	20.5	-0.7	6.8	-1.2	.	0.1	.	.
CCCOc1ccc(-c2c(=O)n(O)c3ccccc3[n+]2[O-])cc1	43.8	-2.6	40.6	6.4	2.9	11.0*	94.9*	30.6*
CC1S/C(=N/N=C2CCC(C(C)(C)C)CC2)NC1=O (stereo not given)	-16.5	-0.4	-3.5	9.6	2.8	14.1*	27.9*	7.6*
CCN(CC)C(=S)SSC(=S)N(CC)CC	-27.1	1.4	-9.5	.	-2.3	20.1*	-116.7	-34.4
O=C(N/N=C/c1ccccc1)NC1CCCCC1	34.5	2.1	10.3	2.5	-0.4	8.6*	61.7*	20.0*
COC(=O)c1ccc(NC(=O)c2ccccc2C(=O)Nc2ccc(C(=O)OC)cc2)cc1	-44.9	.	-29.6	-2.5	1.9	-0.4	.	.
CCc1ccc(C(=O)NC(CC(C)C)C(=O)O)cc1 (stereo not given)	1.2	-2.1	7.0	-0.7	1.6	20.4*	20.5	6.2
CC12CCC(=O)N1C(C(=O)Nc1nc3ccc(S(C)(=O)=O)cc3s1)CS2 (stereo not given)	-2.9	-1.6	-6.5	2.2	1.2	1.5	.	.
O=S(=O)(CCN1CCN(C(c2ccccc2)c2ccccc2)CC1)C(F)(F)F	-2.6	-0.9	-0.7	-2.4	0.8	7.8*	37.5*	15.8*
CCOc1ccc(NC(=O)CS(=O)CC(=O)N(CC(=O)NC(C)(C)C)C2CCCC2)cc1 (stereo not given)	-4.4	1.7	0.0	-1.0	1.3	2.6	.	.
